AMA1-RON2 inh: inhibitors of Plasmodium falciparum AMA1-RON2 interaction. Potency, µM (top dose mostly 58.2 µM), hits mostly inhibitors. 360,000 tested, 0.2% active. AlphaScreen AMA1-biotinylated RON2 peptide binding; further: nearly all actives have a fitted effect of over 45% in size
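AMA1 (3D7) with his tag at 25 nM final met compounds first, then biotinylated RON2 peptide at 25 nM; detection used donor plus acceptor beads, 10 µg/mL apiece, read by AlphaScreen after 30 min at room temperature.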
HCV inhibitor: inhibitors of hepatitis C virus infection; Potency, µM (highest dose often 41.8 µM), hits mostly inhibitors; Huh7.5.1 HCVcc-Cre infection, luciferase reporter, 44 h; AID 651820; 340,000 tested, 3.4% active
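Infectious HCV cell culture screen: compound-treated cells (1,000/well, pre-plated 4 h) are infected with HCVcc-Cre at roughly 0.5 moi and grown 44 h. Infection is quantified by luciferase signal after 15 min substrate incubation at room temperature.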
Pf growth 96h: P. falciparum growth inhibition at 96 hours | P. falciparum luciferase reporter growth, 96 h | Potency, µM (titrated, usually from 28.7 µM), hits mostly inhibitors | 320,000 tested, 6.9% active | AID 504834
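Two-generation exposure (96 h) targets delayed-death phenotype. Reporter parasites carrying integrated firefly luciferase, in red cells at 2% hematocrit and 0.05% parasitemia final, kept at 37 C, 5% CO2; luminescence loss indicates inhibition.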
Pf growth 48h: inhibits P. falciparum growth in the first generation, 48 h; P. falciparum luciferase growth in erythrocytes, 48 h; Potency, µM (doses to about 28.7 µM), hits mostly inhibitors; 310,000 tested, 5.9% active
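Firefly luciferase activity from engineered P. falciparum reports growth; inhibitors lower the luminescent signal. Cultures contained 2% hematocrit erythrocytes at 0.1% final parasitemia.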
AmpC inh no detg: inhibitors of E. coli AmpC beta-lactamase without detergent; AmpC nitrocefin hydrolysis, absorbance 480 nm, 0.0001% Triton; P00811; Potency, µM (doses to about 57.1 µM), usual class: inhibitors; 330,000 tested, 0.52% active; further: nearly all actives have a fitted effect of over 20% in size
Target sequence (P00811 whole entry, looked up): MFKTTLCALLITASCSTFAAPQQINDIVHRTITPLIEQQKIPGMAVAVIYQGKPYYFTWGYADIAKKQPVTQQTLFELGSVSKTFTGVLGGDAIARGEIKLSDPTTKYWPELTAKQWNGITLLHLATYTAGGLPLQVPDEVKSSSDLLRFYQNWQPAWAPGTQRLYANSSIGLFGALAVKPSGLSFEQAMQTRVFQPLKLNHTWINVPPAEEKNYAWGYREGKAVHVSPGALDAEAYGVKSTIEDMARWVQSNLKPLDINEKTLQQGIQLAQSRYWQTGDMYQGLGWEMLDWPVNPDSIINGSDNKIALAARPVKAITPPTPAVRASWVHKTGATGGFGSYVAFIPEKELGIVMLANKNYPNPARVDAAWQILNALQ
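20 mM phosphate pH 7.0 + 0.01% (detergent screen) or 0.0001% Triton X-100; 5.3 nM AmpC reagent; cpd preinc 15 min RT; nitrocefin (800 uM stock) to start; A480 q20 s × 4 min; Activity was normalised to no-enzyme and no-compound control wells.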
AmpC detergent: blocks E. coli AmpC beta-lactamase in detergent assay; P00811; AmpC hydrolysis of nitrocefin, absorbance 480 nm, 0.01% Triton; Potency, µM (doses to about 114 µM), hits mostly inhibitors; 370,000 tested, 0.041% active; further: nearly all actives have a fitted effect of over 25% in size
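AmpC (5.3 nM in the dispensed reagent) in 20 mM phosphate pH 7.0 with 0.01% (detergent screen) or 0.0001% Triton X-100 was preincubated with compounds for 15 min at room temperature. Nitrocefin was then added from an 800 uM solution, and hydrolysis was followed at 480 nm.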
Numbers stand for hits; – = inactive; ? = inconclusive; · = no result shown; [ ] = another dose, or the depositor's remark. An excerpt weighted towards active compounds, which were near 11% of everything screened. The call rests on the fitted dose curve; in most records, active means well fitted curve in the direction sought with a large enough effect; inconclusive means small, poorly fitted or top-dose-only effect, or another doubt; inactive means no such curve, though single readings can be large; an effect the other way counts as inactive or inconclusive.

SMILES	AMA1-RON2 inh	HCV inhibitor	Pf growth 96h	Pf growth 48h	AmpC inh no detg	AmpC detergent
Cc1ccc(O)c(CN2CCN(c3ccccc3)CC2)c1	–	–	–	2.6µM	–	?
CCCC(=O)N1CCN(c2ccc(NC(=O)c3ccc(N4CCCC4)c([N+](=O)[O-])c3)cc2Cl)CC1	–	?	·	·	·	·
CCN=c1sc2ccccc2n1CC(O)COc1ccccc1 (centres undefined)	–	12.6µM	·	?	–	–
Cc1ccc(NC(=O)CCn2nc(C)cc2C)c(C)c1	–	?	12µM	–	–	–
CCc1nn(CC(=O)NCC(C)c2ccccc2)c(=O)c2cc3c(OC)cccc3n12 (centres undefined)	·	·	·	·	·	–
CCCCC(=O)NC(c1ccco1)c1cc(Cl)c2cccnc2c1O (centres undefined)	–	8.91µM	–	?	–	–
CN(C(=O)Nc1ccc(Cl)cc1Cl)[C@H]1c2cc(Br)ccc2OC[C@H]1CO	–	13µM	?	8.3µM	?	–
Cc1cc(C)c2nc(NNC(=O)c3ccc(S(=O)(=O)N4CCCCC4)cc3)sc2c1	–	6.3µM	4.7µM	?	–	–
CCCNCc1cc(OC)c(OCC(=O)NCCc2ccccc2)cc1Br	–	?	?	?	–	–
Cc1c2ccncc2c(C)c2c1[nH]c1ccccc12	–	?	1µM	1µM	–	–
Cc1ccc(-c2nc(C(=O)NCC3CCCO3)cc3c2[nH]c2ccccc23)cc1 (centres undefined)	–	?	?	7.4µM	–	–
CC(Sc1ccccc1)C(=O)NCCc1ccccc1 (centres undefined)	–	–	9.3µM	–	–	?
NC(=O)COc1ccc(-c2noc(COc3ccc(Cl)cc3)n2)cc1	·	·	·	·	·	–
O=C(c1ccc(-n2cccn2)cc1)N1CCc2c([nH]c3ccccc23)C1c1ccccn1 (centres undefined)	–	–	–	?	–	–
CC(C)(C)NC(=O)C(c1ccncc1)N(C(=O)Cn1nnc(-c2cccs2)n1)C1CCCCC1 (centres undefined)	–	–	–	9.3µM	–	–
CCOC(=O)c1oc2ccccc2c1NC(=O)CCl	–	–	?	?	–	–
Cc1cc(N)n2nc(C)c(-c3ccc(Cl)cc3)c2n1	–	11µM	–	?	–	–
COc1ccccc1CNC(=O)C1(c2cccs2)CCOCC1	·	·	·	·	·	–
COc1ccccc1CNC(=O)c1oc2ccc(S(=O)(=O)N3CCCCC3)cc2c1C	·	·	·	·	·	–
CCOc1ccccc1C(C(=O)NC1CCCC1)N(Cc1ccco1)C(=O)CNC(=O)c1ccco1 (centres undefined)	–	–	?	8.28µM	–	–
COc1ccc(-n2c(Cc3cccn3C)nnc2SCC(=O)Nc2ccc(F)cc2F)cc1	–	–	?	?	–	–
CCOc1ccccc1N(CC(=O)NCC1CCCO1)C(=O)CNS(=O)(=O)c1ccccc1 (centres undefined)	–	–	14.7µM	–	–	–
CCN(CC)c1nn2c(=O)c(C(=O)NCc3ccccc3Br)cnc2s1	·	·	·	·	·	–
CCCCOC(=O)c1ccc(NC(=O)c2c(O)[nH]c(=O)[nH]c2=O)cc1	–	–	·	·	·	·
COc1ccccc1OCC(=O)Nc1ccccn1	–	–	–	–	–	?
SMILES	AMA1-RON2 inh	HCV inhibitor	Pf growth 96h	Pf growth 48h	AmpC inh no detg	AmpC detergent
Cc1ccc(-c2cc(-c3ccc(C)cc3)[n+](C)o2)cc1	–	8.91µM	0.37µM	1.17µM	–	?
CC(=O)c1cccc(NS(=O)(=O)c2ccc(N/C=C\C(=O)c3ccc(F)cc3)cc2)c1	–	11µM	?	?	–	–
Cc1ccc(SCCCCN2CCNCC2)cc1	?	11µM	–	–	–	–
CCN(c1ccccc1)S(=O)(=O)c1ccc(OC)c(NC(=O)Cc2ccc(F)cc2)c1	–	?	10.4µM	?	–	–
CC(C)CC(=O)N1CCN(C(=O)c2ccc(F)cc2)CC1	–	–	13.1µM	–	–	–
O=C(Nc1ccc(F)cc1F)c1c(C(F)(F)F)ccnc1Oc1cccc(C(F)(F)F)c1	–	–	10µM	15µM	–	–
COc1ccc(-n2cc(C(=O)NCc3ccccc3Cl)c3ccccc3c2=O)cc1	·	·	·	·	·	–
CCCN1Cc2cccc(C(=O)Nc3ccccc3F)c2C1=O	·	·	·	·	·	–
CCOc1ccccc1NC(=O)c1cc(-c2ccncc2)nc2c(Cl)cccc12	–	?	–	5.2µM	–	–
COc1ccc(S(=O)(=O)Nc2ccc3oc4c(c3c2)C(=O)CC(C)(C)C4)cc1	·	·	·	·	·	–
CCN(CC)c1ccc(NC(=O)CN2C(=O)c3cccnc3Sc3ccccc32)c(C)c1	·	·	·	·	·	–
Cc1ccc(-c2nnc(N3CCN(C(=O)CSc4ncn[nH]4)CC3)c3ccccc23)cc1	–	?	·	10µM	–	–
COc1ccc(C(=O)N2CCN(C3CCC(c4ccccc4)CC3)CC2)cc1OC (centres undefined)	?	?	9.28µM	?	–	–
Cn1c(=O)c(=O)n(C)c2cc(N3CCCC3)c(NC(=O)c3ccccc3F)cc21	·	·	·	·	·	–
O=C(Nc1ccc(S(=O)(=O)N2CCOCC2)cc1)c1ccc([N+](=O)[O-])o1	–	–	?	10µM	–	–
CCN1CCN(c2ccc(NC(=O)COc3ccc(Cl)cc3C)cc2)CC1	–	10µM	·	·	–	·
CCOc1ccc(-c2cc(C(=O)Oc3ccc(C#N)cc3)no2)cc1	·	·	·	·	·	–
Cn1cccc1Cc1nnc(SCC(=O)N2CCOCC2)n1-c1ccc(F)cc1	–	–	?	–	2.51µM	–
Cc1cnn(-c2cc(N/N=C/c3cccc(F)c3)ncn2)c1	–	–	1.9µM	–	–	?
CC(=O)Nc1cccc(-c2nnc(SCC(=O)c3cc([N+](=O)[O-])ccc3Br)o2)c1	·	·	·	·	·	–
COc1ccccc1Nc1nc(-c2sc(NC(=O)c3ccccc3)nc2C)cs1	–	–	?	?	–	–
CC(C)C(=O)Nc1ccccc1N1CCN(S(C)(=O)=O)CC1	?	–	–	–	0.282µM	–
CC(C)C(=O)Nc1nnc(SCc2cc(=O)n3ccccc3n2)s1	·	·	·	·	·	–
C[C@@H](C(=O)NCC1CC1)[C@@H]1C[C@@]1(C)[C@@H](NC(=O)OCc1ccccc1)c1ccccc1	–	0.56µM	4.1µM	4.1µM	–	?
COc1ccc(OC)c(-n2c(C)cc(C=O)c2C)c1	–	–	?	–[1.15 µM]	–	–
COc1cccc(CNC(=O)c2c(C)oc3ncnc(N4CCOCC4)c23)c1	·	·	·	·	·	–
